Laboratory results reported in ChEMBL document CHEMBL3988442, “University of Dundee, Small-Polar-MMV Screening Library” (2021).

target: AMP-activated protein kinase, AMPK (Homo sapiens) (UniProt P54646+O43741+P54619+Q9UGJ0+Q9Y478+Q13131+Q9UGI9); test: AMP-dependent Kinase enzyme assay. An in vitro enzyme assay that detects ADP turnover that is directly proportional to AMPK activity. This uses naive AMPK that is activated during the assay with MK-8722; assay type: functional; parameters: scale not given: direction of the effect not stated beside the values; conditions: 30 µM

SMILES	Percent Effect
COc1ccc(F)cc1C(=O)C1CCCN(Cc2ccc(C)s2)C1 (stereo not given)	6.05%
O=C(N[C@H]1CN2CCC1CC2)c1cc(Cn2cnc3ccccc32)[nH]n1	-6.79%
CC(C)c1cc(N2CCC3(CC2)CN(C)CCN3C)ncn1	-4.27%
CC(C)c1ccccc1OCCNC(=O)N1CCC2(CC1)OCCO2	-2.79%
Cc1ccc(NC(=O)CNC(C)Cc2ccsc2)cc1F (stereo not given)	-6.2%
COc1ncnc(N)c1CNCCc1ccccc1	-4.78%
CS(=O)(=O)N1C[C@H]2CC[C@@H]1CN(Cc1ccncc1)C2	11.6%
COc1ccccc1CCN(C)Cc1nc(N)nc(N(C)C)n1	-4.89%
CC(C)(C)c1cc(=O)[nH]c(C2(N)CCCCC2)n1	2.04%
CC(=O)Nc1ccc(-c2ccccc2CCN)cc1	3.13%
CC1CN(C)CCN1C(=O)Cc1cc(Cl)c2c(c1)OCCO2 (stereo not given)	1.93%
Cc1nc(C)c(CC(=O)N2CCCN(CC3CC3)C(C(C)C)C2)c(=O)[nH]1 (stereo not given)	-7.23%
CSc1ccccc1C(=O)C1CCCN(Cc2ccccn2)C1 (stereo not given)	18.7%
Cc1nc(N)nc(C)c1CC(=O)N1CCCN(CC2CC2)C(C(C)C)C1 (stereo not given)	-4.33%
Cc1cccc(CC(=O)N2CCCC(N(C)CCCN(C)C)C2)c1 (stereo not given)	6.04%
Cc1[nH]c(=O)[nH]c(=O)c1CC(=O)N1CCCN(CC2CC2)C(C(C)C)C1 (stereo not given)	3.13%
COC(=O)N1C[C@H]2CC[C@@H]1CN(Cc1ccncc1)C2	0.146%
CCc1cccc2c(CC(=O)N(C)CCN(C)C)c(C)[nH]c12	9.67%
COc1ccc(CC(C)Nc2cccc(F)c2)cc1 (stereo not given)	4.95%
Cc1cc(Cl)ccc1C(=O)C1CCCN(Cc2cnc(N(C)C)s2)C1 (stereo not given)	3.99%
COc1ccc(Cl)cc1CN(C)C(=O)CN1C(=O)CCC1C (stereo not given)	6.65%
O=C(N[C@H]1COC[C@@H]1N1CCCC1)c1csc(Cc2ccccc2)n1	4.04%
Cc1cc(NCCc2c[nH]cn2)nc(-c2cccnc2)n1	1.96%
CC(C)[C@@H]1CN(C(=O)C2(c3ccccc3)CCN(C)CC2)C[C@H]1N(C)C	-5.45%

target: T1, Arginase-2, mitochondrial (Homo sapiens) (UniProt P78540); test: in vitro enzyme assay to detect the production of urea directly proportional to the activity of Arginase II; assay type: functional; parameters: scale not given: in the data most compounds retested in dose-response had high values; conditions: 30 µM
T1 sequence (whole entry): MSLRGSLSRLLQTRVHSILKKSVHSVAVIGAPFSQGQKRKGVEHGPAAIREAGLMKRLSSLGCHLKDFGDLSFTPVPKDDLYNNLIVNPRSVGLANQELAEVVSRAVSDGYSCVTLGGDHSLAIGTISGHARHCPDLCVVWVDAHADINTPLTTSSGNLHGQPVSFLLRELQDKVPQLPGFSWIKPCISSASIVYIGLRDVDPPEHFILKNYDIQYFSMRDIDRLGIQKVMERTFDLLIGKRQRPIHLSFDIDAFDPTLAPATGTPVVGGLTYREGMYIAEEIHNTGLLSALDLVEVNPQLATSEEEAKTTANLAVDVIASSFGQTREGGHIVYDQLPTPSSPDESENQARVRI

SMILES	Percent Effect
O=C1CSC(c2ccccc2)c2c(n(C3CCOCC3)[nH]c2=O)N1 (stereo not given)	5.95%
O=C1CSC(c2ccc(O)cc2)c2c(n(C3CCOCC3)[nH]c2=O)N1 (stereo not given)	11.3%
O=C1CSC(c2ccsc2)c2c(n(C3CCCC3)[nH]c2=O)N1 (stereo not given)	4.87%
Cn1cc(C2SCC(=O)Nc3c2c(=O)[nH]n3C2CCOCC2)cn1 (stereo not given)	0.54%
c1ccc(O[C@H]2CO[C@@]3(CCCN(Cc4nccs4)C3)C2)nc1	-0.54%
O=C1CSC(c2cccnc2)c2c(n(C3CCOCC3)[nH]c2=O)N1 (stereo not given)	7.03%
O=C1CSC(c2ccncc2)c2c(n(C3CCOCC3)[nH]c2=O)N1 (stereo not given)	9.19%
O=C1CSC(c2ccc(Cl)cc2Cl)c2c(n(C3CCOCC3)[nH]c2=O)N1 (stereo not given)	8.11%
Cc1nc(NCC2CC2)nc2c1COCC21CCNC1 (stereo not given)	8.11%
CSc1ccc(C2SCC(=O)Nc3c2c(=O)[nH]n3C2CCOCC2)cc1 (stereo not given)	8.11%
CN(Cc1cncnc1)[C@H]1CN(Cc2ccco2)[C@@H]2CCCO[C@@H]21	4.87%
c1ccc(CN2CCC3(CC2)CCN(Cc2cccnc2)C3)nc1	8.11%
O=C(NCc1ccccn1)[C@]12COC[C@H]1CN(Cc1ccsc1)C2	5.95%
CN(Cc1ccco1)[C@@H]1CN(Cc2cccnc2)[C@@H]2CCCO[C@H]12	2.7%
O=C1CSC(c2ccc(F)c(Cl)c2)c2c(n(C3CCOCC3)[nH]c2=O)N1 (stereo not given)	-0.54%
c1ccc(O[C@@H]2CO[C@@]3(CCCN(CC4CCOCC4)C3)C2)nc1	8.11%
